A short description of test [1]: resazurin metabolic signal in HepG2 cells – cell-based, resazurin fluorescence, 24 h, PK04 Diversity Set, profiling panel (AID 1172). Further: test concentration not given here. As to conditions: HepG2 viability, higher = more signal.
Test [2] can be described thus: budding yeast growth changes without added modifier – OD600, strain BY4716, 24 h, basal condition, primary screen (AID 1173). As to conditions: S. cerevisiae BY4716 growth, OD600, 24 h; higher = more signal, called active from +8 up or from −8 down.
Test [3] in a line: viability profiling in MM1S myeloma cells – cell-based, resazurin fluorescence, basal, 24 h, PK04 Diversity Set, profiling panel (AID 1174). Further: test concentration not given here. As to conditions: higher = more signal, called active from +8 up or from −8 down. For orientation: Resazurin is reduced to fluorescent resorufin, in cell work by metabolically active cells.
Test [4] deals with Dihydroorotate dehydrogenase (quinone), mitochondrial (Plasmodium falciparum (isolate 3D7)) (UniProt Q08210). Put plainly: inhibition of P. falciparum DHODH – biochemical, C-terminal His tag, absorbance 600 nm, primary screen (AID 1175).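 Further: recombinant parasite enzyme with a five histidine tag at its C terminus; test concentration not given here.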 To be noted: PfDHODH enzyme, DCIP absorbance 600 nm; higher = more signal, called active from +8 up or from −8 down.
Chain of Dihydroorotate dehydrogenase (quinone), mitochondrial (Plasmodium falciparum (isolate 3D7)) (Q08210 whole entry, looked up): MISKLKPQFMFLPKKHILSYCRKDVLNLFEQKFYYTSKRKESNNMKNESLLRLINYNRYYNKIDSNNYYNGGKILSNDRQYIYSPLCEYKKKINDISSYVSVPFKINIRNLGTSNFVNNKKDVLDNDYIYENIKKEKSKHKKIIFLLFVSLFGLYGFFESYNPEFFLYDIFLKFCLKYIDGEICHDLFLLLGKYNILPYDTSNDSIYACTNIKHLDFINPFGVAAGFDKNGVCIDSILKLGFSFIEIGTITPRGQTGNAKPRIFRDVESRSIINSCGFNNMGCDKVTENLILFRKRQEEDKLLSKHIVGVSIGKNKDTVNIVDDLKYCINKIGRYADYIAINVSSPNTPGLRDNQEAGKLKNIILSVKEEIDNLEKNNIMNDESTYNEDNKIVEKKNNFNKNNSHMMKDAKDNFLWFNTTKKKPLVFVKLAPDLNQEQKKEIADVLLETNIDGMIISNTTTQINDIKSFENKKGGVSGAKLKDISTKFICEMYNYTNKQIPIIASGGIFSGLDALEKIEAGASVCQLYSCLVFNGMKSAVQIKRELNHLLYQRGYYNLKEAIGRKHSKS
The nature of test [5]: inhibition of PAO1 biofilm formation – strain PAO1, LB-PBS medium, absorbance 600 nm, primary screen (AID 1176). Further: test concentration not given here. As to conditions: P. aeruginosa PAO1 growth/biofilm, A600, 12 h; higher = more signal.
The nature of test [6]: growth modulation of vineyard yeast isolate – strain RM11-1a, OD600, basal, 24 h, primary screen (AID 1177).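 Further: cultures grown under basal conditions with no added stressor; test concentration not given here.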 To be noted: S. cerevisiae RM11-1a growth, OD600, 24 h; higher = more signal, called active from +8 up or from −8 down.
Test [7] is described as follows: growth of efflux-deficient E. coli DRC39 – strain DRC39, OD650, 24 h, E. coli filamentation inducers, primary screen (AID 1178).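 Further: growth measured as culture turbidity by optical density at 650 nm; test concentration not given here.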 To be noted: E. coli DRC39 acrAB, higher = more signal, called active from +8 up or from −8 down.
Test [8] can be described thus: growth of efflux-deficient E. coli DRC39 – strain DRC39, OD650, 48 h, E. coli filamentation inducers, primary screen (AID 1179).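 Further: screen aims at cell division blockers that make cells filament.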 To be noted: E. coli DRC39 delta-acrAB growth, higher = more signal, called active from +8 up or from −8 down.
Test [9] is described as follows: viability profiling in RPMI8226 myeloma cells – cell-based, resazurin fluorescence, basal, 24 h, PK04 Diversity Set, profiling panel (AID 1180).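 Further: RPMI8826 multiple myeloma cell line at 5000 cells per well; test concentration not given here.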 As to conditions: higher = more signal.
Test [10] has as its target E3 ubiquitin-protein ligase XIAP (Homo sapiens) (UniProt P98170). Put plainly: small molecules binding XIAP protein – biophysical, small-molecule microarray, fluorescence 635 nm, primary screen (AID 1181).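 Further: score merges 667 nm emission and signal to noise over triplicate slides.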 As to conditions: higher = more signal.

Molecules are shown by their SMILES. Calls of active or inactive are those of the source. Unless noted, how the calls were made is not given here.

Chain of E3 ubiquitin-protein ligase XIAP (Homo sapiens) (P98170 whole entry, looked up): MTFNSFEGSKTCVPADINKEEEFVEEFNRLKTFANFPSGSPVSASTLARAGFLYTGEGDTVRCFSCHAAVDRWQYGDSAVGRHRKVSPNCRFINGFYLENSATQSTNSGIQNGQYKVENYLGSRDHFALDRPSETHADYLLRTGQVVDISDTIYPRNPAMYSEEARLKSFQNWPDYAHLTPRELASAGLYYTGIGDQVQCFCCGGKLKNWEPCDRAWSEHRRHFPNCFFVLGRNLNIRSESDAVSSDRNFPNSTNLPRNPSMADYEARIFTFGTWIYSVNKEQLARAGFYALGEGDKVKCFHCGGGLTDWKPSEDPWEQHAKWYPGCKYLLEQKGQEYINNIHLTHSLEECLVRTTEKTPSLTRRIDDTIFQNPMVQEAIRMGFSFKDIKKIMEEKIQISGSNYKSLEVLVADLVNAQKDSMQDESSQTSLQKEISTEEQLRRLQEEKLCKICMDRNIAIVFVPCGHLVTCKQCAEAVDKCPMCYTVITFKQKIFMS

As for `CO[C@H]1COC(=O)CC=C[C@H](C)[C@@H](OC)COC(=O)[C@H](C)COC(=O)CC=C[C@@H]1C`, the z-score in test [1] is 0.531; in test [2], -0.319 (inactive); in test [3], 0.254 (inactive); in [5], -0.838 (inactive); in test [6], 0.606 (inactive); in [7] it was 0.827 (inactive). In addition, the z-score in [8] is 0.0975 (inactive); in test [9], -0.501. Moreover, the composite z-score was 0.491 (inactive) in test [4] and -0.256 in test [10].

Consider `COc1ccc(O[C@@H]2[C@H](O)CO[C@H]2C=Cc2ccccc2)cc1`, for which the z-score was -1.03 in test [1]; -4.4 (inactive) in test [2]; -0.0321 (inactive) in test [3]; 0.83 (inactive) in test [5]; -1.85 (inactive) in test [6]; 0.988 (inactive) in [7]. Moreover, the z-score is -0.741 (inactive) in test [8] and -0.473 in [9]. The composite z-score in test [4] was -1.24 (inactive); in [10], -0.113.

In the case of `CO[C@@H]1COC(=O)CC=C[C@@H](C)[C@H](OC)COC(=O)[C@@H](C)COC(=O)CC=C[C@H]1C`, the z-score in [1] was 0.225; in test [2], -0.621 (inactive); in [3] it was 0.586 (inactive); in test [5], -0.225 (inactive); in test [6] it was 0.401 (inactive); in test [7], 0.666 (inactive). The z-score is 0.733 (inactive) in [8] and 0.151 in [9]. Besides, the figures for the composite z-score in test [4] and in test [10] were 0.577 (inactive) and -0.0264, respectively.

For the compound `CO[C@@H]1C=CCC(=O)N2CCC[C@H]2C(=O)OC[C@@H](C)C(=O)OC[C@H]1C`, the z-score is 1.12 in [1]; -0.62 (inactive) in test [2]; 0.866 (inactive) in [3]; 0.659 (inactive) in [5]; -0.841 (inactive) in test [6]; 0.947 (inactive) in test [7]. The results for the z-score in test [8] and in [9] were 0.977 (inactive) and 0.218, respectively. For the same compound, the composite z-score in [4] was 0.321 (inactive); in [10], 0.104.

`CC(CCN1CCCc2nc(C)c(C)cc21)=NOC(C)CN1CCCCc2nc(C)c(C)cc21` (stereo not given): the z-score in [1] is -0.0007; in test [2], 1.38 (inactive); in test [3], -0.221 (inactive); in test [5], 1.3 (inactive); in [6], 1.02 (inactive); in test [7], 0.315 (inactive). The z-score was -0.554 (inactive) in test [8] and 0.347 in test [9]. For the same compound, the composite z-score in test [4] was 0.131 (inactive); in test [10], 0.593.

On to `CCOC(=O)NN=C1C[C@@H](O)[C@@H](O)[C@@H]2[C@@H]3C(=O)N(C(C)(C)C)C(=O)[C@@H]3CC[C@H]12`, for which the z-score was -1.46 in test [1]; -0.962 (inactive) in [2]; -0.4 (inactive) in [3]; 0.434 (inactive) in test [5]; 0.179 (inactive) in test [6]; 0.408 (inactive) in [7]. The results for the z-score in [8] and in test [9] were 0.72 (inactive) and -0.226, respectively. Also, the composite z-score is -0.397 (inactive) in test [4] and -0.246 in test [10].

Regarding `CCOC(=O)[C@H](Cc1ccccc1)NC(=O)CCC1CC(OC(=O)NCCc2ccc(F)cc2)CC2(CCCC(COC(=O)NCCOC)O2)O1` (stereo not given in full), the z-score was -0.154 in test [1]; -0.664 (inactive) in [2]; -0.195 (inactive) in test [3]; 0.487 (inactive) in [5]; 0.128 (inactive) in [6]; 1.21 (inactive) in [7]. Further, the z-score in test [8] is 0.195 (inactive); in test [9], 0.673. The figures for the composite z-score in test [4] and in [10] were -1.47 (inactive) and -0.242, respectively.

`COC(=O)CC=C[C@@H](C)[C@@H](C=NOCC[C@@H]1C=C[C@H](OC(C)=O)[C@@H](COC(C)=O)O1)NS(=O)(=O)c1ccc(C)cc1`: the z-score was -0.564 in test [1]; 0.705 (inactive) in test [2]; -0.602 (inactive) in test [3]; 0.453 (inactive) in [5]; 0.193 (inactive) in test [6]; 0.336 (inactive) in [7]. Further, the z-score is 0.402 (inactive) in test [8] and -0.393 in [9]. Also, the composite z-score in test [4] is 0.33 (inactive); in test [10] it was 0.0374.

Consider `O=C1CCCC=C1C(CCc1ccccc1)OC(=O)c1ccc(Br)cc1` (stereo not given), for which the z-score in [1] is -0.0575; in test [2] it was -0.744 (inactive); in test [3] it was -0.688 (inactive); in test [5], 1.18 (inactive); in [6] it was -0.0079 (inactive); in test [7], -0.147 (inactive). For the same compound, the z-score was -0.247 (inactive) in test [8] and 0.504 in test [9]. In addition, the results for the composite z-score in [4] and in test [10] were -1.19 (inactive) and 0.289, respectively.

`C#CCCCON=C1C[C@@H](O)[C@@H](O)[C@@H]2[C@@H]3C(=O)N(C(C)(C)C)C(=O)[C@@H]3CC[C@H]12`: the z-score in test [1] was -0.375; in [2], 0.522 (inactive); in [3] it was -0.0486 (inactive); in [5], -0.143 (inactive); in test [6] it was -0.311 (inactive); in test [7] it was 0.329 (inactive). For the same compound, the z-score was 0.221 (inactive) in test [8] and -0.0553 in [9]. The composite z-score is -0.396 (inactive) in [4] and -0.0849 in [10].

As for `COc1ccc(O[C@@H]2[C@H](O)CO[C@@H]2C=Cc2ccccc2)cc1`, the z-score in [1] is -0.489; in test [2], -2.44 (inactive); in test [3], 0.995 (inactive); in test [5], 0.815 (inactive); in [6], -0.614 (inactive); in test [7] it was -1.16 (inactive). Besides, the z-score is -1.93 (inactive) in test [8] and 0.54 in test [9]. Also, the results for the composite z-score in test [4] and in test [10] were -3.01 (inactive) and 0.0975, respectively.

In the case of `COc1ccc(C#C[C@@H]2C=C[C@H](OC(C)=O)[C@@H](COC(C)=O)O2)cc1`, the z-score was 0.0002 in test [1]; -1.59 (inactive) in test [2]; -2.77 (inactive) in [3]; 0.0372 (inactive) in test [5]; -0.939 (inactive) in [6]; 0.746 (inactive) in test [7]. Also, the z-score is 0.348 (inactive) in test [8] and -1.49 in test [9]. Moreover, the composite z-score in test [4] is -0.531 (inactive); in [10], -0.0801.

As for `CC(=O)OC[C@H]1O[C@H](CC=NO[C@H](C)c2cn([C@H](CO)Cc3ccccc3)nn2)C=C[C@@H]1OC(C)=O`, the z-score was 0.242 in [1]; 1.53 (inactive) in test [2]; -0.376 (inactive) in [3]; 0.642 (inactive) in test [5]; 1.57 (inactive) in test [6]; -0.182 (inactive) in test [7]. Also, the z-score was -0.554 (inactive) in [8] and 0.103 in test [9]. Also, the composite z-score in test [4] is 0.53 (inactive); in [10], 0.699.

The values are drawn from PubChem BioAssay.
